Records with an inconclusive call do not appear. Activity calls are given as the source filed them. The calls were made as follows: active = hit-call score of the fitted dose curve at least 0.9, where 1 is the maximum; inconclusive = response in the unintended direction; inactive = score below 0.9.

Experiment [1] has as its target Luciferin 4-monooxygenase (Photinus pyralis) (UniProt P08659). The experiment in a line: CCTE_Simmons_QuantiLum_inhib_2: CCTE's Firefly Luciferase Inhibition Assay, Simmons Lab (AID 2283767).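 As to AC50: potency for inhibitors that lower luciferase luminescence relative to DMSO.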 The essentials:
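First, 5 ng purified luciferase in phosphate buffer with BSA is dispensed per well. Next, test chemicals (5 nM to 87.5 uM final, 0.5% DMSO) are added and incubated 30 min at 37C in darkness. Finally, luciferin reagent is injected and luminescence read kinetically.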

Experiment [2] in a line: ACEA_AR_agonist_AUC_viability: ACEA Biosciences xCELLigence Real-Time Cell Analysis on Androgen Receptor Agonism for Viability (AID 2283775).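 As to AC50: viability read 80 hours after compound addition.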 The essentials:
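22Rv1 cells; impedance growth kinetics; 8-pt 1:4 dilutions from 100 uM top final, ≤0.5% DMSO; n = 2; 80 h read; AUC viability, loss-of-signal vs DMSO.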

Experiment [3] is described as follows: ArunA_NOG_BranchPointsPerNeurite: ArunA Biomedical's Neurite Outgrowth (NOG) Assay for Branch Points Per Neurite (AID 2283759). The essentials:
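Automated image analysis traced neurites (processes >10 um) from valid cell bodies after Hoechst and βIII-tubulin staining. hNN cells from H9 embryonic stem cells, 48 h exposure. Fitted bidirectionally against DMSO.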

Experiment [4] can be described thus: ACEA_AR_antagonist_AUC_viability: ACEA Biosciences xCELLigence Real-Time Cell Analysis on Androgen Receptor Antagonism for Viability (AID 2283776).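 Also: area under impedance growth curve at 80 h after dosing as viability; hits lower the growth signal relative to DMSO meaning cytotoxicity.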 The essentials: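 22Rv1 human prostate cancer cells were seeded on electrode plates, monitored overnight, then exposed to eight 1:4 dilutions from 100 uM final. Impedance-based growth kinetics at 80 h gave an AUC viability endpoint normalized to DMSO.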

The target of experiment [5] is AR (gene 367) (UniProt P10275). Kind of experiment: ACEA_AR_antagonist_80hr: ACEA Biosciences xCELLigence Real-Time Cell Analysis on Androgen Receptor Antagonism for Proliferation (AID 2283787).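 Also: hits lower the impedance growth signal relative to DMSO.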 The essentials: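 Impedance-based real-time growth of 22Rv1 prostate cells, read 80 h after dosing. Eight concentrations, 1:4 series, top 100 uM final (0.5% DMSO), n = 2; signal decrease scored against DMSO.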

Experiment [6] has as its target AR (gene 367) (UniProt P10275). The experiment in a line: ACEA_AR_agonist_80hr: ACEA Biosciences xCELLigence Real-Time Cell Analysis on Androgen Receptor Agonism for Proliferation (AID 2283783).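 Also: hits increase impedance growth signal above DMSO baseline.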 Here is the method: ACEA_AR_agonist is a cell-based, single-readout assay that uses 22Rv1, a human prostate cancer cell line, with measurements taken at 80 hours after chemical dosing in a 384-well plate, although TO5 and TO6 (mc0.srcf) used a 96-well plate. Differences in plate size can be ignored given data normalization.ACEA_AR_agonist_80hr is one of two assay component(s) measured or calculated from the ACEA_AR assay. It is designed to make measurements of real-time cell-growth kinetics, a form of growth reporter, as detected with electrical impedance signals by Real-Time Cell Electrode Sensor (RT-CES) technology.Data from the assay component ACEA_AR_agonist_80hr was analyzed in the positive analysis fitting direction relative to DMSO as the negative control and baseline of activity. Using a type of growth reporter, measures of the cells for gain-of-signal activity can be used to understand the signaling at the pathway-level as they relate to the geneAR Furthermore, this assay endpoint can be referred to as a primary readout, because this assay has produced multiple assay endpoints where this one serves a signaling function. To generalize the intended target to other relatable targets, this assay endpoint is annotated to the nuclear receptor intended target family, where the subfamily is steroidal.
The xCELLigence system Multi-E-Plate stations were used to measure the time-dependent response to chemicals. Each compound was tested in an eight-point, 1:4 serial dilution series starting at a maximum final concentration of 100 uM. A maximum starting concentration of 0.5% DMSO was present in the 100 uM chemical samples and was diluted along with the test article dilution series. The screen was performed in biological duplicate using two separate, 96-well, E-Plates 96 for each dilution series (n = 2). Positive controls (MG132 and testosterone) and a negative control (assay media) were tested in quadruplicate on each testing plate. […] Reference compounds were tested with 8 concentrations with 1:5 serial dilutions. All screening was carried out by ACEA Biosciences, Inc. (San Diego, CA). 22Rv1 cells purchased from ATCC were maintained in media supplemented with 10% fetal bovine serum (FBS). Before screening, 22Rv1 cells were preconditioned in assay medium. Cells were then detached and seeded in E-Plates 96 in assay medium. After overnight monitoring of growth once every hour, compounds were added to […] cells and remained in the medium until the end of the experiment. Cellular responses were then recorded once every 5 min for the first 5 h, and once every hour for an additional 100 h.

Chain of AR (gene 367) (P10275 whole entry, looked up): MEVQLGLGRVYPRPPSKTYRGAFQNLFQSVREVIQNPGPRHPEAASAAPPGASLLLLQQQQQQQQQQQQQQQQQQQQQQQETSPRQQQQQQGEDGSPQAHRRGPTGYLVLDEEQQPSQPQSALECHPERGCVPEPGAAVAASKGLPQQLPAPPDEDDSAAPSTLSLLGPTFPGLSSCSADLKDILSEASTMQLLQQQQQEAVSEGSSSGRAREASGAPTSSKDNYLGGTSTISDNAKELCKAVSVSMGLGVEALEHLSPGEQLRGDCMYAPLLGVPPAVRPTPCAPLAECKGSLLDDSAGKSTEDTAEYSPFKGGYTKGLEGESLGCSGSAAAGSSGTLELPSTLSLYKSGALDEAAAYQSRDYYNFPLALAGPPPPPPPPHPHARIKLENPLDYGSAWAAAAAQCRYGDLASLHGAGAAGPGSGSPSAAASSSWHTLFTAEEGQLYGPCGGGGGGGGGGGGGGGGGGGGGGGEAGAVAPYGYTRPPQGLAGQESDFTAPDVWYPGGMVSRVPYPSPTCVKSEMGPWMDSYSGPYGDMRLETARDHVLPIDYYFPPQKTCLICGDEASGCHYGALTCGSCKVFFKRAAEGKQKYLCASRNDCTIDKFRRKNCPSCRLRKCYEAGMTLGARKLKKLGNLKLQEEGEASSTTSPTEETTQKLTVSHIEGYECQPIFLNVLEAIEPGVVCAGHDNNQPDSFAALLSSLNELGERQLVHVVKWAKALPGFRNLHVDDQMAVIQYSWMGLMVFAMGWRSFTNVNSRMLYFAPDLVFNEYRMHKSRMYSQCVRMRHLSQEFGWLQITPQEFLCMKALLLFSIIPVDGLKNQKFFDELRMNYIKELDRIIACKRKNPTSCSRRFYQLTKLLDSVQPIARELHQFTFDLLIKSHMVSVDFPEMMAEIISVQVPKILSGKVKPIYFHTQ
Chain of Luciferin 4-monooxygenase (Photinus pyralis) (P08659 whole entry, looked up): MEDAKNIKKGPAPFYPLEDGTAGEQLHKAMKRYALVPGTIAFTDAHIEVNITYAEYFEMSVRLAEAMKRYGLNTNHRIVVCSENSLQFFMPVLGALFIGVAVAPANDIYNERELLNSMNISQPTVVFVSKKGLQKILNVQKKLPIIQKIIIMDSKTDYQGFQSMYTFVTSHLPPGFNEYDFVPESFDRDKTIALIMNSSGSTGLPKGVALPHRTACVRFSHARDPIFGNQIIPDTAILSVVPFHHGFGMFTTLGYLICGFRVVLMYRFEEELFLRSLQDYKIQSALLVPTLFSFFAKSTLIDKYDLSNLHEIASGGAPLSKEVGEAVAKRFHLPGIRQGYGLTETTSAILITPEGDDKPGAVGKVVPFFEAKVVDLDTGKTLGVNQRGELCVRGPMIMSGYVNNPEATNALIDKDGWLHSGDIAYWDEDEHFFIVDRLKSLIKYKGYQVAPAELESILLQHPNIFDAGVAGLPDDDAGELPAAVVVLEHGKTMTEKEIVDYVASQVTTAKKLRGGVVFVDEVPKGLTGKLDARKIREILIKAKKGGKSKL

For the compound `Nc1nc(N)c2nc(CNc3ccc(C(=O)N[C@@H](CCC(=O)O)C(=O)O)cc3)cnc2n1`, the outcome in experiment [1] and in experiment [2] was inactive.

As for `OC[C@@H](O)[C@@H](O)[C@H](O)[C@H](O)CO`, the half-maximal activity concentration (AC50) in experiment [3] was 9.92 µM (active). Further, in experiment [4], the compound was classed as inactive.

`Nc1ccccc1N`: the AC50 in experiment [1] was 24.8 µM (active); in experiment [4] it was 24.2 µM (active). In experiment [2], the result was inactive.

For the compound `CN1CCCC1=O`, the compound was classed as inactive in experiment [1], in experiment [2] and in experiment [4].

As for `Cc1cc(=O)[nH]c(=S)[nH]1`, the values for the AC50 in experiment [1] and in experiment [4] were 53.8 µM (active) and 9.94 µM (active), respectively. Also, in experiment [2], the compound was classed as inactive.

`C=CCc1ccc(O)c(OC)c1`: the result in experiment [1], in experiment [2] and in experiment [4] was inactive.

Regarding `Cc1ccc(N(C)C)cc1`, the outcome (in experiment [1]; in experiment [2]; in experiment [4]; with AR (gene 367) [5]) was inactive.

In the case of `CC=Cc1ccc(O)c(OC)c1`, the compound was classed as inactive in experiment [1]. The AC50 in experiment [2] was 50 µM (active); in experiment [4], 19.3 µM (active).

Regarding `Oc1ccc2ccccc2c1N=Nc1ccccc1`, the result in experiment [3] and in experiment [4] was inactive. Moreover, in experiment [1], the AC50 was 12.6 µM (active).

As for `COc1cc(S(=O)(=O)O)c(C)cc1N=Nc1c(O)ccc2cc(S(=O)(=O)O)ccc12`, the AC50 in experiment [1] was 10.7 µM (active). Also, the call in experiment [4] was inactive.

For `NC(=O)Cn1c(=O)cc(CCN2CCN(c3nccc4sccc34)CC2)c2ccc(F)cc21`, the outcome in experiment [2] was inactive. Also, the AC50 in experiment [4] was 12.1 µM (active).

As for `C[Si]1(C)O[Si](C)(C)O[Si](C)(C)O[Si](C)(C)O1`, the result in experiment [2] and in experiment [4] was inactive.

With `FC(F)(F)C(F)(F)C(F)(F)C(F)(F)C(F)(F)C(F)(F)CCI`, the compound was called inactive in experiment [2] and in experiment [4].

On to `CCCCCCCC=O`, for which the outcome in experiment [2] and in experiment [4] was inactive.

`NCC1(Cc2noc(=O)[nH]2)CCCCC1`: the outcome in experiment [2] and in experiment [4] was inactive.

Take `NS(=O)(=O)c1cc2c(cc1Cl)NCNS2(=O)=O`: the compound was called inactive in experiment [2] and in experiment [4].

On to `O=C(OCCCCCOC(=O)c1ccccc1)c1ccccc1`, for which the AC50 in experiment [2] is 90.1 µM (active); in experiment [4] it was 77.9 µM (active).

In the case of `CCCCCCCCCCCCCO`, the call in experiment [2] and in experiment [4] was inactive.

On to `O=C(O)CCCCC(=O)O`, for which the AC50 was 9.92 µM (active) in experiment [2] and 3.82 µM (active) in experiment [4].

Turning to `CC1(C)NC(=O)NC1=O`, the compound was classed as inactive in experiment [2] and in experiment [4].

As to `Cc1cc(NC(=O)C(=O)O)cc(C)c1Oc1ccc(O)c2c1CCC2`, the AC50 in experiment [1] was 79.3 µM (active). Also, the call (in experiment [4]; in the experiment with AR (gene 367) [6]; with AR (gene 367) [5]) was inactive.

A word on the AC50: it is the concentration giving half of the maximal activity seen.
